A word on the AC50: it is the midpoint of the concentration-response curve, whichever way the signal moves.

Assay [1] addresses CCAAT/enhancer-binding protein beta (Homo sapiens) (UniProt P17676). Kind of assay: ATG_C_EBP_CIS: Attagene CIS-FACTORIAL HepG2 Assay for human CCAAT/Enhancer Binding Protein (C/EBP) beta (AID 2282927). Particulars: HepG2 Attagene cis-factorial transcription factor reporter; actives raise or lower the signal. The method, boiled down: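 Chemical-treated HepG2 cells (24 h) bearing cis-regulated reporter constructs were processed for total RNA, then reverse transcription, PCR amplification, fluorescent primer extension and fragment analysis; gain- and loss-of-signal were fitted against DMSO.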

A short description of assay [2]: ATG_DR4_LXR_CIS: Attagene CIS-FACTORIAL HepG2 Assay for human Liver X Receptor (LXR), DR4 submotif (AID 2282929). Particulars: HepG2 Attagene DR4 cis-reporter, mRNA transcription; actives raise or lower the signal. The method, boiled down:
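HepG2 cells were transiently transfected with multiple cis-regulated reporter units and dosed for 24 hours. The DR4 reporter mRNA was quantified by RT-PCR, 6-FAM labelling and capillary electrophoresis. Bidirectional fits used DMSO as baseline.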

The target of assay [3] is Aryl hydrocarbon receptor (Homo sapiens) (UniProt P35869). Kind of assay: ATG_Ahr_CIS: Attagene CIS-FACTORIAL HepG2 Assay for human Aryl Hydrocarbon Receptor (Ahr) (AID 2282930). Particulars: HepG2 AhR cis-factorial reporter transcription; actives raise or lower the signal. Put shortly: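 Following 24 h of chemical dosing, transfected HepG2 liver cells with cis-driven reporter units were lysed for RNA; reporter mRNA was quantified via RT-PCR and capillary electrophoresis, and responses fitted bidirectionally from DMSO.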

Assay [4] can be described thus: ATG_AP_1_CIS: Attagene CIS-FACTORIAL HepG2 Assay for human Activator Protein 1 (AP-1) (AID 2282931). Particulars: HepG2 Attagene cis-factorial AP-1 reporter mRNA; actives raise or lower the signal. The method, boiled down:
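HepG2 cells transiently transfected with cis-element-driven reporter transcription units, dosed for 24 hours. Reporter mRNA measured by RT-PCR, 6-FAM labelling, HpaI digestion and capillary electrophoresis. Bidirectional fitting against DMSO baseline.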

Assay [5] can be described thus: ATG_BRE_CIS: Attagene CIS-FACTORIAL HepG2 Assay for human Bone Morphogenetic Protein (BMP) Response Element (BRE) (AID 2282933). Particulars: HepG2 BMP response element reporter, Attagene transcription factor profiling; actives raise or lower the signal. The method, boiled down: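 Fluorescence-labelled reporter cDNA fragments, separated by capillary electrophoresis, gave the signal for this component of a 52-readout multiplex. HepG2 cells were transfected, exposed to chemicals for 24 h, and compared with DMSO using bidirectional fitting.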

Assay [6] concerns the target Retinoic acid receptor alpha (Homo sapiens) (UniProt P10276). As to the kind of experiment: ATG_DR5_RAR_CIS: Attagene CIS-FACTORIAL HepG2 Assay for human Retinoic Acid Receptor Alpha (RARE), DR5 submotif (AID 2282934). Particulars: HepG2 Attagene cis-factorial RARE DR5 reporter, mRNA; actives raise or lower the signal. The method, boiled down:
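Transfected HepG2 reporter cells are exposed to chemicals for 24 h. Then RNA is extracted and the DR5 element reporter transcript is measured by RT-PCR and capillary electrophoresis, with bidirectional curve fitting relative to DMSO.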

Assay [7] addresses Transcription factor E2F1 (Homo sapiens) (UniProt Q01094). As to the kind of experiment: ATG_E2F_CIS: Attagene CIS-FACTORIAL HepG2 Assay for human E2F Transcription Factor 1 (AID 2282935). Particulars: HepG2 Attagene cis-reporter, E2F reporter RNA transcripts; actives raise or lower the signal. Put shortly:
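Multiplexed cis-reporter assay: HepG2, transient transfection, 24 h dosing, mRNA quantitation by labeled RT-PCR and CE.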

A short description of assay [8]: ATG_E_Box_CIS: Attagene CIS-FACTORIAL HepG2 Assay for human Enhancer Box (E-box) (AID 2282936). Particulars: HepG2 E-box cis-reporter transcription, actives raise or lower the signal. The method, boiled down:
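Multiplexed CIS reporter system in transiently transfected HepG2 cells measures native transcription factor activity. Reporter RNA after 24 h exposure is profiled by RT-PCR-capillary electrophoresis.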

Assay [9] is described as follows: ATG_M_61_CIS: Attagene CIS-FACTORIAL HepG2 Assay for M61 Transcription Factor (Internal Marker) (AID 2282937). Particulars: HepG2 Attagene CIS-FACTORIAL M61 internal marker reporter; actives raise or lower the signal. The method, boiled down: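 HepG2 cells transiently transfected with multiplexed cis-promoter reporter units reporting endogenous transcription factor activity, measured 24 h after dosing. Reporter mRNA quantified by RT-PCR and capillary electrophoresis; bidirectional fit against DMSO baseline.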

The nature of assay [10]: ATG_EGR_CIS: Attagene CIS-FACTORIAL HepG2 Assay for human Early Growth Response 1 (EGR1) (AID 2282938). Particulars: HepG2 Attagene CIS-FACTORIAL EGR reporter mRNA; actives raise or lower the signal. The method, boiled down:
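HepG2 cells transiently transfected with cis-element-driven multiplexed reporter units, dosed for 24 h. EGR1-element reporter mRNA quantified by RT-PCR, 6-FAM labelling, HpaI digestion and capillary electrophoresis; bidirectional fit versus DMSO.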

The nature of assay [11]: ATG_M_19_CIS: Attagene CIS-FACTORIAL HepG2 Assay for M19 Transcription Factor (Internal Marker) (AID 2282939). Particulars: HepG2 Attagene CIS-FACTORIAL M19 internal marker reporter; actives raise or lower the signal. The method, boiled down:
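HepG2, MRTU transient transfection, 24 h dosing. Total RNA → RT-PCR → 6-FAM primer extension → HpaI digest → CE fluorescence. Bidirectional curve fit, DMSO negative control.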

Assay [12] in a line: ATG_ERE_CIS: Attagene CIS-FACTORIAL HepG2 Assay for Estrogen Response Element (ERE) (AID 2282940). Particulars: HepG2 ERE cis-reporter, Attagene RNA transcript; actives raise or lower the signal. Put shortly:
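After a 24 h chemical treatment, RNA from reporter-transfected HepG2 cells is reverse-transcribed, PCR-amplified and fluorescently labelled. Fragments separated by capillary electrophoresis give reporter signal; DMSO serves as negative control.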

Assay [13] can be described thus: ATG_Ets_CIS: Attagene CIS-FACTORIAL HepG2 Assay for human Erythroblast Transformation Specific (ETS) (AID 2282941). Particulars: HepG2 ETS cis-reporter transcription, actives raise or lower the signal. Put shortly: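 HepG2 cells transfected with multiple cis-regulated reporter units measuring endogenous ETS-driven transcription, 24 h after dosing. Reporter mRNA quantified by RT-PCR with capillary electrophoresis; bidirectional fit relative to DMSO.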

Assay [14] has as its target Hepatocyte nuclear factor 3-beta (Homo sapiens) (UniProt Q9Y261). Kind of assay: ATG_FoxA2_CIS: Attagene CIS-FACTORIAL HepG2 Assay for human Forkhead box A2 (FOXA2) (AID 2282942). Particulars: HepG2 cis-reporter transcription factor activity, 24 h; actives raise or lower the signal. Put shortly:
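HepG2 transiently transfected with a multiplexed cis-promoter reporter library read endogenous FOXA2 activity. After 24 h compound exposure, reporter mRNA was quantified by RT-PCR, HpaI digestion and capillary electrophoresis. Bidirectional fit against DMSO.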

A short description of assay [15]: ATG_GATA_CIS: Attagene CIS-FACTORIAL HepG2 Assay for human GATA Binding Protein (AID 2282944). Particulars: HepG2 GATA cis-element reporter, Attagene multiplex mRNA; actives raise or lower the signal. The method, boiled down: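 Cells: HepG2, transiently transfected with cis-regulated reporter transcription units. Exposure: 24 h. Detection: RT-PCR plus capillary electrophoresis of FAM-labeled fragments. Analysis: bidirectional, DMSO as baseline.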

A short description of assay [16]: ATG_GLI_CIS: Attagene CIS-FACTORIAL HepG2 Assay for human Zinc Finger Protein GLI1 (AID 2282945). Particulars: HepG2, Attagene cis-factorial reporter mRNA, GLI element; actives raise or lower the signal. Put shortly: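 HepG2 cells transiently transfected with cis-promoter multiplexed reporter units report endogenous transcription factor activity. After 24 h chemical exposure, reporter mRNA was quantified by RT-PCR, 6-FAM labelling, HpaI digestion and capillary electrophoresis, with bidirectional fitting against DMSO.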

Assay [17] is described as follows: ATG_CMV_CIS: Attagene CIS-FACTORIAL HepG2 Assay for human CMV (Internal Marker) (AID 2282928).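 Also: endpoint acts as a background internal control marker rather than a target.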 Particulars: HepG2 CMV promoter reporter, transcription factor profiling; actives raise or lower the signal. Put shortly:
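CMV internal-marker background readout in transiently transfected HepG2 cells bearing cis-regulated reporter units. Reporter mRNA is measured 24 h after dosing by RT-PCR and capillary electrophoresis, with bidirectional fitting against DMSO.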

A short description of assay [18]: ATG_AP_2_CIS: Attagene CIS-FACTORIAL HepG2 Assay for human Activator Protein 2 (AP-2) (AID 2282932). Particulars: HepG2 AP-2 cis-reporter, Attagene transcription factor profiling; actives raise or lower the signal. The method, boiled down:
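Bidirectional curve fitting against DMSO was applied to reporter mRNA signals from HepG2 cells 24 h after dosing. Cis-promoter reporter units, transiently transfected, were read by RT-PCR plus capillary electrophoresis.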

Assay [19] is described as follows: ATG_FoxO_CIS: Attagene CIS-FACTORIAL HepG2 Assay for human Forkhead box O (FoxO) (AID 2282943). Particulars: HepG2 Attagene cis-reporter, FoxO element, mRNA; actives raise or lower the signal. The method, boiled down:
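24 h chemical exposure, HepG2 with transient cis-MRTU transfection. RNA extraction, oligo(dT) RT, reporter-specific PCR, primer-extension labelling, HpaI digestion, CE fragment analysis; bidirectional fit, DMSO baseline.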

Structures are written as SMILES. The source made the active and inactive calls. The calls were made as follows: active = hit-call score of the fitted dose curve at least 0.9, where 1 is the maximum; inactive = score below 0.9.

Retinoic acid receptor alpha (Homo sapiens), sequence (P10276 whole entry, looked up): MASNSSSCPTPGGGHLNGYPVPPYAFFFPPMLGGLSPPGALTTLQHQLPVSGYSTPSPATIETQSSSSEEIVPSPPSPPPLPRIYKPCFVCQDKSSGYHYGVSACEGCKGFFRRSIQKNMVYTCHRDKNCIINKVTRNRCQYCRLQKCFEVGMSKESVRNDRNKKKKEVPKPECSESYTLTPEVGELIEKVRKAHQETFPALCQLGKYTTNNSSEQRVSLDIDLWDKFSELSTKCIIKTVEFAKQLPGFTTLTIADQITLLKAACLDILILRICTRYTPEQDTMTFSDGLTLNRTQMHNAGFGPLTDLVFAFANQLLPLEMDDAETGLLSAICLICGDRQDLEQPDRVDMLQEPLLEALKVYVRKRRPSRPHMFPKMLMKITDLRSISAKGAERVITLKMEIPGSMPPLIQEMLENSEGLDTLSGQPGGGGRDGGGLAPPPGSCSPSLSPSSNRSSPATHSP
Transcription factor E2F1 (Homo sapiens), sequence (Q01094 whole entry, looked up): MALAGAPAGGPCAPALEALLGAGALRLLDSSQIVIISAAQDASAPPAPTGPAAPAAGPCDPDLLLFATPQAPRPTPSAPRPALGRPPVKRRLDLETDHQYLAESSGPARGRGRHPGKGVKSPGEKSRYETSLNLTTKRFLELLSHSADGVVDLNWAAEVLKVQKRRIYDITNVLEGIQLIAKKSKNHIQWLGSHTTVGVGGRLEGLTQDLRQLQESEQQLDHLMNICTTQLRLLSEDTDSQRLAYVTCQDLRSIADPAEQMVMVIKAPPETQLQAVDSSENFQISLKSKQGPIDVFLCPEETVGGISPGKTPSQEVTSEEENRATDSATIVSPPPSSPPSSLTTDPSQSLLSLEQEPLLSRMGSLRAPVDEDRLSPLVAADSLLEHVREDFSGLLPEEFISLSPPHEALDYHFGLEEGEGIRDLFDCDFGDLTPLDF
Hepatocyte nuclear factor 3-beta (Homo sapiens), sequence (Q9Y261 whole entry, looked up): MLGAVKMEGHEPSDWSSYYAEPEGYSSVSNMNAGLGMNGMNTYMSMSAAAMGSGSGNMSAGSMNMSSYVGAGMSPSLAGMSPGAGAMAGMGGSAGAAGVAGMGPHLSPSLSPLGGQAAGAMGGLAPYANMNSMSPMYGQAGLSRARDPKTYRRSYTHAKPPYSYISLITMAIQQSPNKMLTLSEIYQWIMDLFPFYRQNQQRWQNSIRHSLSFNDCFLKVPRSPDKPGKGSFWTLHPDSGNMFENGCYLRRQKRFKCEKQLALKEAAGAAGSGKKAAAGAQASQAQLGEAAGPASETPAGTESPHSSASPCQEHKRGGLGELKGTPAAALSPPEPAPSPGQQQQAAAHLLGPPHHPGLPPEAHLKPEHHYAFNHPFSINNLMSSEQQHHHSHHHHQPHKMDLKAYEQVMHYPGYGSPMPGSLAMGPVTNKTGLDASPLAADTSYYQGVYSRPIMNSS
CCAAT/enhancer-binding protein beta (Homo sapiens), sequence (P17676 whole entry, looked up, the tested form may be a part): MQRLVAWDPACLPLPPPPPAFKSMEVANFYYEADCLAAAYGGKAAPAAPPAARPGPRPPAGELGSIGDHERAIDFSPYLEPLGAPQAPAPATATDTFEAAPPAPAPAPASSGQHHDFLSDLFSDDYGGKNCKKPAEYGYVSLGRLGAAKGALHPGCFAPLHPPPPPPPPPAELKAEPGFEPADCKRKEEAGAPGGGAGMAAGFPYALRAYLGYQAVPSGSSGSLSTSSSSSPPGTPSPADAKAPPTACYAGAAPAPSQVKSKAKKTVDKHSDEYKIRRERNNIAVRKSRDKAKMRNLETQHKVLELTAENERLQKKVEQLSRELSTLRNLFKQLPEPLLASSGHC
Aryl hydrocarbon receptor (Homo sapiens), sequence (P35869 whole entry, looked up): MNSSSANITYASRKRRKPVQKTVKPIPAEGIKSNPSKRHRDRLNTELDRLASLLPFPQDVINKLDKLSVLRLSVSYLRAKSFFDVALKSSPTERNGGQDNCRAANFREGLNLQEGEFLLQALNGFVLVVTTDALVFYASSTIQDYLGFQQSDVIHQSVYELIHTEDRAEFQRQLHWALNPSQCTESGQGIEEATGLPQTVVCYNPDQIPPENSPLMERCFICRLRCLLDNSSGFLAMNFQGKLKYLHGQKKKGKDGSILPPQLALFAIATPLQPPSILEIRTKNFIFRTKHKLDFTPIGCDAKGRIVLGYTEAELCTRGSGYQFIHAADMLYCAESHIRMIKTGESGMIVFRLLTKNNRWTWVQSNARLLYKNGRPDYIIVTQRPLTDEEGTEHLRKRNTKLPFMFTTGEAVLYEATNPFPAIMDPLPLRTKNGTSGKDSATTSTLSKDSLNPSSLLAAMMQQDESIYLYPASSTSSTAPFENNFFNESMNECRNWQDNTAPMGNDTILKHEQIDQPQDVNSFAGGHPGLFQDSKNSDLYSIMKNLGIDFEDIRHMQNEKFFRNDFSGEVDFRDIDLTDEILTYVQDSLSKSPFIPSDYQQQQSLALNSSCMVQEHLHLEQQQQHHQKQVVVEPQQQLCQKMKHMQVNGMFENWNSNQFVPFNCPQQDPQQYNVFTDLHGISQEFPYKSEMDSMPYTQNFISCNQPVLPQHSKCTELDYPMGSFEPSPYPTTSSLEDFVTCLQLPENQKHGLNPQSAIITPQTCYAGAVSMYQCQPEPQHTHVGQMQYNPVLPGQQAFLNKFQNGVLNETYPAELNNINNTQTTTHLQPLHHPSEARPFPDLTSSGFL

Consider `CCCCCCCCC(=O)OCC`, for which the outcome in assay [1], in [2], in assay [3], in assay [4], in [5] and in [6] was inactive. The molecule was called inactive in [7], in [8], in [9], in [10], in [11] and in assay [12]. Besides, the molecule was classed as inactive in assay [13], in assay [14], in assay [15] and in assay [16].

Consider `CCC(C)(C)C1CCCCC1OC(C)=O` (stereo not given), for which the outcome in assay [1], in assay [2], in assay [3], in assay [18], in [5] and in assay [6] was inactive. Also, the molecule was classed as inactive in assay [7], in assay [8], in assay [9], in assay [10], in assay [11] and in assay [12]. The molecule was classed as inactive in assay [14], in assay [19], in [15] and in assay [16]. Also, the results for the AC50 in assay [17] and in [4] were 155 µM (active) and 158 µM (active), respectively.

On to `C[C@]12CCC(=O)C=C1CC[C@@H]1[C@@H]2C(=O)C[C@@]2(C)[C@H]1CC[C@]2(O)C(=O)CO`, for which the result in assay [1], in [17], in [2], in assay [3], in assay [4] and in assay [5] was inactive. In addition, the outcome in [6], in [7], in [8], in [9], in assay [10] and in assay [11] was inactive. Also, the molecule was classed as inactive in assay [12], in assay [13], in [14], in assay [19], in [15] and in assay [16].

For `CC(=O)Oc1ccc(C)cc1`, the outcome in assay [1], in assay [17], in assay [2], in assay [3], in [4] and in assay [18] was inactive. Besides, the outcome in assay [5], in [6], in assay [7], in [8], in assay [9] and in assay [10] was inactive. The outcome in [11], in [12], in assay [13], in assay [14], in assay [19] and in assay [15] was inactive. Moreover, in [16], the call was inactive.

For `CCC(C)OC(=O)c1ccc(O)cc1` (stereo not given), the outcome in [1], in [2], in assay [3], in assay [4], in assay [18] and in assay [5] was inactive. Further, the outcome in assay [6], in assay [7], in [9], in [10], in assay [11] and in assay [13] was inactive. In addition, the molecule was classed as inactive in assay [19], in assay [15] and in assay [16]. In addition, the AC50 in [17] was 67.6 µM (active); in assay [12], 0.868 µM (active).

As for `COc1cc(C)ccc1C(C)C`, the outcome in [1], in assay [17], in [2], in assay [3], in [4] and in assay [18] was inactive. Besides, the molecule was classed as inactive in [7], in assay [8], in assay [9], in assay [10], in assay [11] and in assay [12]. For the same molecule, the result in assay [13], in assay [14], in assay [15] and in assay [16] was inactive.

`C1CN(SSN2CCOCC2)CCO1`: the outcome in assay [1], in assay [17], in [2], in assay [3], in assay [4] and in assay [18] was inactive. Further, the result in assay [5], in assay [6], in [7], in [9], in assay [10] and in [11] was inactive. For the same molecule, the outcome in [12], in assay [14], in [19] and in assay [16] was inactive.

The values above are taken from PubChem BioAssay (EPA / NIEHS).
